# Compound activity from PubChem BioAssay.
# Hits are enriched below; roughly 4.2% of the tested compounds scored in any of these assays.
# PfHsp90 yeast 2: inhibits growth of yeast expressing Plasmodium falciparum Hsp90; S. cerevisiae expressing PfHsp90, BacTiter-Glo ATP, 48 h; yeast lacking PDR1 and PDR3 efflux regulators; inhibition, % at 9.4 µM; 310,000 tested, 0.32% active; AID 504621;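 active means every replicate shows inhibition above about 80%, whatever the replicate mean, limit read from the data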;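 further: 0% = DMSO neutral controls and 100% = 20 µM radicicol positive controls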
# tim10-1 inh: tim10-1 yeast growth inhibition; S. cerevisiae tim10-1 ts strain growth, BacTiter-Glo, 24 h; 330,000 tested, 2.2% active; AID 463190; inhibition, % at 20 µM;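 active means inhibition of at least 40%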;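 further: mutant grown at 25 °C; 0% = DMSO wells with yeast and 100% = wells holding no yeast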
# TIM10 inh: inhibits growth of TIM10 yeast strain. S. cerevisiae TIM10 strain growth, BacTiter-Glo luminescence, 24 h. 330,000 tested, 1.4% active. inhibition, % at 10 µM;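 active means inhibition of 40% or more at the single tested concentration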;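 further: wild-type TIM10 isogenic control strain grown at permissive 25 °C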
# NLRP3 yeast inh: blocks the NALP3 inflammasome reconstituted in yeast | Yeast reconstituted NLRP3/ASC/caspase-1, beta-gal luminescence, 24 h | inhibition, % at 10 µM | 330,000 tested, 0.39% active;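 active means inhibition of 50% or more; inactive means inhibition below 50%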;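 further: plate controls were induced DMSO wells for no effect and uninduced yeast grown without galactose for full effect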
# NALP1 inh: blocks the NALP1 inflammasome reconstituted in yeast. S. cerevisiae NALP1/ASC/caspase-1 growth, X-gal OD620, 72 h. inhibition, % at 10 µM. 280,000 tested, 0.61% active. AID 2071; in the data active means inhibition mostly above about 24%, no sharp cut-off; inactive means mostly below about 32%
# tim23-1 inh: growth inhibitors of tim23-1 mutant yeast | S. cerevisiae tim23-1 growth, BacTiter-Glo luminescence, 24 h | inhibition, % at 20 µM | 330,000 tested, 1.3% active | AID 463212;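 active means growth inhibition of the mutant yeast at or above 50%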;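 further: temperature-sensitive mutant grown at 25 °C; plate controls were DMSO-treated mutant yeast for no effect and medium wells lacking yeast for full effect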
# tim10 confirm: TIM10 yeast growth inhibition, confirmed | shares compounds with TIM10 inh | S. cerevisiae tim10 strain growth, BacTiter-Glo luminescence, 24 h | inhibition, % at 10 µM | 4,600 tested, 63% active | AID 463215;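 active means inhibition of yeast growth at or above a set limit in either of two replicates at 10 µM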;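 further: this counterscreen used the strain with wild-type TIM10; 0% = yeast with DMSO and 100% = medium wells lacking yeast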
# The depositor's hits bear a star; / = no result given.
SMILES,PfHsp90 yeast 2,tim10-1 inh,TIM10 inh,NLRP3 yeast inh,NALP1 inh,tim23-1 inh,tim10 confirm
O=C(OCC(=O)c1ccc[nH]1)c1cncc(Br)c1,-7.4,-9.0,-9.6,7.5,/,-3.9,/
CC(C)(C)c1cc(NCc2ccccn2)n2ncc(-c3ccccc3)c2n1,108.3*,28.2,51.9*,28.1,0.1,43.0,42.4*
Cc1ccc(N2CCN(C(=S)c3ccc(N(C)C)cc3)CC2)cc1,-3.9,22.9,27.3,3.4,12.9,31.5,/
CCCc1ccc(Oc2cn[nH]c2-c2ccc(O)c(C)c2O)cc1,141.6*,-191.1,71.4*,43.4,/,-276.8,70.8*
CSC1=C(C#N)C(c2ccccc2Cl)C2=C(CCCC2=O)N1 (stereo not given),/,/,/,/,14.2,/,/
O=C(COc1cccc(NC(=O)c2cccc([N+](=O)[O-])c2)c1)c1ccc(Br)cc1,-8.0,29.2,42.2*,14.6,11.0,29.3,30.9*
CCCc1[nH]nc2c1C(c1ccccc1OC)C(C#N)=C(N)O2 (stereo not given),/,13.5,4.8,4.3,1.5,11.0,/
CC(C)(C)OC(=O)NCCCCCNC(=O)c1[nH]cnc1C(=O)Nc1ccon1,7.3,14.5,0.6,19.4,/,15.1,/
CC(=O)/C(=C/c1ccc(N(C)C)cc1)C(=O)c1ccccc1,17.4,15.2,40.8*,-10.6,19.8,17.8,-16.8
CC(=O)N1CCN(C(=O)c2cc(S(=O)(=O)N(C)Cc3ccccc3)ccc2Cl)CC1,/,11.3,7.1,8.0,/,13.0,/
CCOC(=O)C1CCN(C(=O)c2ccc3c(c2)NC(=O)/C(=C\c2ccc(C)cc2)S3)CC1,-1.5,20.9,41.4*,25.3,-4.0,46.9,-4.4
C#CCOCCOCCOCCNc1nc(N2CCN(C(=O)[C@H](CCCCN)n3cc([C@@H](N)CO)nn3)CC2)nc(N2CCN(C(=O)[C@H](Cc3cc4ccccc4[nH]3)n3cc([C@@H](N)CC(C)C)nn3)CC2)n1,/,-19.3,94.2*,11.1,19.5,-5.8,0.8
O=C(Nc1ccc(Cl)cn1)c1ccc(Oc2ccccc2)cc1,5.4,-5.1,74.7*,34.5,4.6,12.3,17.4
CCn1c(SCC(=O)O)nnc1-c1ccccc1OC,-8.2,3.3,-13.7,9.5,6.2,0.3,/
CCN(C(=O)c1cc2cc3ccc(C)cc3nc2o1)c1ccc(OC)cc1,0.8,35.5,44.4*,20.2,40.0,38.2,-8.7
COC(=O)CCC(=O)c1ccn(S(=O)(=O)c2ccccc2)c1,2.5,23.9,-3.4,1.1,-16.2,11.8,/
CCOC(=O)c1sc(=NC(=O)c2cccs2)n(C)c1C,/,0.9,58.7*,49.3,-12.4,42.8,46.4*
Cc1nn(Cc2c(Cl)cccc2Cl)c(C)c1N,16.6,13.8,-2.9,4.3,-2.2,4.2,/
O=C(NCCN1CCCC1)c1ccc(Cl)cc1Cl,-14.2,6.9,0.3,8.5,-0.2,5.1,/
O=C(CSc1ccccc1)NCC1(N2CCOCC2)CCCCC1,/,-5.4,5.2,12.4,/,1.4,/
CCc1ccccc1NC(=S)NCCSc1ccc(Cl)cc1,10.5,35.4,54.7*,24.9,3.9,17.5,40.1*
COCCn1c(C)cc(C(=O)COC(=O)c2c(C)nn(Cc3ccccc3)c2C)c1C,18.2,31.1,40.8*,-3.1,-16.7,35.6,3.4
CCCCCCOC(=O)Sc1nc2ccccc2o1,128.4*,-18.9,76.9*,21.9,5.2,37.8,72.0*
CCCc1ccc(Oc2c(-c3ccc(O)c(C)c3O)n[nH]c2C)cc1,7.5,-80.5,62.9*,22.7,-12.0,-296.6,73.2*
O=C1NCCOC(=O)[C@H](Cc2ccc(F)cc2)C/C=C\C[C@H]1CC(=O)N(CCO)Cc1ccccc1,-0.1,-5.6,47.1*,7.9,/,-8.7,-5.2
SMILES,PfHsp90 yeast 2,tim10-1 inh,TIM10 inh,NLRP3 yeast inh,NALP1 inh,tim23-1 inh,tim10 confirm
O=C(c1ccc(N2CCCS2(=O)=O)cc1)N1CCN(c2ccccc2)CC1,0.4,-5.6,14.1,16.6,10.4,18.7,/
O=C1/C(=C\c2cccnc2)CCc2ccccc21,17.2,39.6,44.1*,11.3,-2.6,39.8,40.3*
CCc1cc(-c2n[nH]c(=S)n2C(C)c2ccccc2)cs1 (stereo not given),/,26.0,41.4*,0.2,/,39.6,19.5
CCOC(=O)C1=C(C)NC2=C(C(=O)c3ccccc32)C1c1ccc([N+](=O)[O-])o1 (stereo not given),-25.8,31.1,48.6*,22.1,2.9,47.6,40.3*
O=C(COC(=O)C(O)c1ccccc1)NC12CC3CC(CC(C3)C1)C2 (stereo not given),-19.8,13.2,5.7,14.5,1.6,15.8,/
COc1ccc(CNC(=O)CSc2nc(SC)ns2)cc1,4.0,1.0,-4.7,28.3,5.9,5.4,/
Cc1ccc(S(=O)(=O)N2CCOCC2)cc1C(=O)Nc1nc(-c2cccnc2)cs1,-27.4,5.1,7.0,-3.6,10.9,1.3,/
COc1ccc(Nc2nc(Cl)c(C=O)s2)cc1,/,28.6,46.4*,10.8,-1.0,43.9,18.2
CCCc1nc2ccccc2c(C(=O)N(CC)CC(=O)NCc2cccs2)c1CC,3.4,20.9,13.3,7.1,/,25.8,/
O=S(=O)(c1cccc(-c2nnc(SCc3nc4ccccc4s3)o2)c1)N1CCOCC1,24.7,22.4,43.3*,0.8,0.0,3.1,13.5
Cc1cc(C)c(NC(=O)C2CCCN2CCOC(=O)c2cccc([N+](=O)[O-])c2)c(C)c1 (stereo not given),-4.0,36.5,41.4*,3.3,28.2,39.1,16.9
O=C(NCCN1CCOCC1)C1(C(F)(F)F)C/C(=C\Cc2ccccc2)CCCO1 (stereo not given),-5.8,-3.1,-4.9,11.7,/,8.9,/
CS(=O)(=O)c1sc2nc(-c3cccs3)cc(-c3ccccc3)c2c1N,-9.4,17.9,34.3,1.4,1.4,7.1,/
CC(=O)NC/C(C)=N\Nc1ccc([N+](=O)[O-])cc1,-5.6,30.8,48.7*,23.4,27.9,4.7,-33.2
CC(c1ccco1)N(C(=O)c1ccccc1F)c1ccccn1 (stereo not given),31.1,12.8,10.9,5.1,-14.5,12.7,/
Cc1ccc(CNC(=O)c2cn(C3CCCCC3)c(=O)c3c2c2ccccc2n3C)o1,-29.8,25.6,43.1*,6.6,-8.1,26.2,-9.5
Cc1ccc(NC(=S)N/N=C/c2ccc([N+](=O)[O-])s2)cc1,100.3*,18.0,46.4*,15.9,25.8,-11.0,-17.6
CCOC(=O)N1CCN(CC(O)COc2ccccc2C(C)C)CC1 (stereo not given),-7.4,17.4,5.6,2.2,14.7,6.8,/
Cc1ccc(S(=O)(=O)N2CCN(CC(=O)Nc3ccc4c(c3)CCC4)CC2)cc1C,-52.8,30.7,26.9,12.5,22.2,35.5,/
